In the library only some 21% were active in any assay of this set; here they are far more common.
Pf growth 48h = P. falciparum growth inhibition at 48 hours (one generation); Potency, µM (series often up to 28.7 µM), inactives show top-dose activity change, negative = inhibition, usual class: inhibitors; P. falciparum luciferase growth in erythrocytes, 48 h; AID 504832; 310,000 compounds, 5.9% hits; further: potency means the concentration at half of the fitted maximal effect; on the % scale 0 is the no-effect control and ±100 the full control effect
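First compound was added to culture medium, then infected red cells at 0.1% parasitemia and 2% hematocrit (final). After incubation at 37 C under 5% CO2, luciferase detection reagent was dispensed and light output recorded.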
Pf growth 96h = inhibits malaria parasite growth, 96 h. P. falciparum luciferase reporter growth, 96 h. Potency, µM (titrated, usually from 28.7 µM), for inactives: at the highest dose activity change, negative = inhibition, most hits filed as inhibitors. 320,000 compounds, 6.9% hits. AID 504834; further: potency means the concentration at half of the fitted maximal effect; on the % scale 0 is the no-effect control and ±100 the full control effect
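Parasite growth measured via integrated firefly luciferase reporter in P. falciparum. Infected erythrocytes at 2% hematocrit, 0.05% parasitemia final were treated 96 hours at 37 C under 5% CO2, and luminescence was read.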
Shiga inhibitor = blocks Shiga toxin action in Vero cells. Vero cells, Shiga toxin protein synthesis inhibition reporter. inhibition, % at 38.7 µM. 290,000 compounds, 9.2% hits; in the data active means inhibition mostly above about 28%, no sharp cut-off; inactive means mostly below about 43%; further: 0% is about no effect
HCV inh = blocks hepatitis C virus | Huh7.5.1 HCVcc-Cre infection, luciferase reporter, 44 h | Potency, µM (series often up to 41.8 µM), inactives show top-dose activity change, negative = inhibition, actives largely listed as inhibitors | 340,000 compounds, 3.4% hits | AID 651820; further: potency means the concentration at half of the fitted maximal effect; on the % scale 0 is the no-effect control and ±100 the full control effect
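1,000 cells/well; 4 h culture; + compound; + HCVcc-Cre (~0.5 moi); 44 h; luciferase substrate, RT 15 min; read 15 sec.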
AMA1-RON2 inh = inhibitors of Plasmodium falciparum AMA1-RON2 interaction; AlphaScreen AMA1-biotinylated RON2 peptide binding; AID 720542; Potency, µM (top dose mostly 58.2 µM), for the others: at the top dose activity change, negative = inhibition, most hits filed as inhibitors; 360,000 compounds, 0.2% hits;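 further: potency means the concentration at half of the fitted maximal effect; 0% = vehicle wells and -100% = peptide control; nearly all actives have a fitted effect of over 45% in size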
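AMA1 (3D7) with his tag at 25 nM final met compounds first, then biotinylated RON2 peptide at 25 nM; detection used donor plus acceptor beads, 10 µg/mL apiece, read by AlphaScreen after 30 min at room temperature.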
CHX counter = counter-screen for Shiga toxin inhibitors: cycloheximide protein synthesis inhibition; cell reporter, cycloheximide protein synthesis inhibition counterscreen; max response, %; 300,000 compounds, 12% hits; in the data active means max response mostly above about 13%, no sharp cut-off; inactive means mostly below about 14%; further: read at 38.3 µM for the half of the compounds with a filed dose; 0% is about no effect
An asterisk follows results filed as active; i = inactive; ? = inconclusive; · = no result given; + = active, no number; [ ] = remark or other dose. Unless noted, the call rests on the fitted dose curve; in most records, active means well fitted curve in the direction sought with a large enough effect; inconclusive means small, poorly fitted or top-dose-only effect, or another doubt; inactive means no such curve, though single readings can be large; an effect the other way counts as inactive or inconclusive.

SMILES | Pf growth 48h | Pf growth 96h | Shiga inhibitor | HCV inh | AMA1-RON2 inh | CHX counter
CC1=C(C(=O)N(C(C)C)C(C)C)CC(CC(=O)NCc2ccco2)C(=O)N1Cc1ccc(F)cc1 (centres undefined) | · | · | · | · | 2.9% | ·
CCc1ccc(NC(=O)CNC(=O)[C@@H]2Cc3ccccc3CN2)cc1 | 0.7% | -25.5% | 2.7 | 6.0% | 18.4% | 4.5
CCOc1ccc2nc(SCc3ccccc3C#N)sc2c1 | 82.7% | 181.4% | 174.3* | -12.2% | 46.7% | 70.7*
O=C(O)CN1C(=O)/C(=C\c2cc(Br)ccc2OCc2ccc(Cl)cc2)SC1=S | 18.8% | 10.4µM* | 36.6 | 3.3% | -8.1% | 7.5
CSC(=NC#N)N1CCN(C(c2ccccc2)c2ccccc2)CC1 | ? | ? | -3.1 | -22.4% | -4.0% | 8.2
Nc1ncc(S(=O)(=O)c2ccc([N+](=O)[O-])cc2)s1 | · | · | · | 3.2% | 1.4% | ·
CCCCNc1nc(-c2ccccc2)nc(-n2ccnc2)n1 | · | 0.0% | -6.7 | 3.55µM* | -9.4% | -5.5
CCCN(CCC)C(=O)[C@@H](CCC(=O)O)NC(=O)c1ccccc1 | 0.2% | -12.1% | · | · | · | ·
COc1ccc(C2NC(=S)NC3=C2CCc2cc(OC)ccc23)cc1 (centres undefined) | ? | 5.86µM* | -15.2 | ? | 6.2% | 6.0
COc1cc(OC)cc(-c2nnc(SCc3cccnc3)o2)c1 | 0.1% | ? | 11.7 | -29.1% | -2.2% | 17.0*
CN(C)S(=O)(=O)c1cccc(NC(=S)NC(=O)C2CCCCC2)c1 | 8.8% | 0.0% | 66.7* | ? | -0.6%[11.6 µM] | 41.2*
CCN(C(=O)CCCCC(=O)N(CC)c1ccccc1)c1ccccc1 | · | · | · | -1.4% | 3.7% | ·
CCOC(=O)N1CCN(C(=O)Cc2ccccc2OC)CC1 | 0.6% | ? | -2.9 | -19.1% | 9.1% | -1.9
CC(=O)Nc1ccc2nc(SCC(=O)O)sc2c1 | 22.2% | · | -4.5 | 21.5% | -19.2% | -1.4
CCCc1cc(=O)[nH]c(SCC(=O)c2[nH]c(C)c(C(=O)OCC)c2C)n1 | 6.3% | -13.8% | 31.9 | 11.2µM* | -1.1% | -3.2
Cc1cc(C(=O)CN2C(=O)C(=O)N(CC(C)C)C2=O)c(C)n1C1CC1 | -5.6% | 22.2% | · | 9.3% | -13.7% | ·
Cn1cc(CNCc2ccccc2OCC(O)CN2CCc3ccccc3C2)cn1 (centres undefined) | ? | -10.1% | -13.6 | 11.2µM* | 1.5% | -2.9
Cc1sc(NC(=O)c2ccco2)c(C(Nc2ccccn2)c2ccccc2)c1C (centres undefined) | ? | ? | 24.6 | 14.1µM* | -19.4% | 13.3*
COc1cc(OC)cc(-c2sc3ccc(OC)cc3c2C#CCO)c1 | · | · | · | ? | -0.3% | ·
Cc1ccc(S(=O)(=O)N2CCC(C(=O)Nc3cc(C(F)(F)F)ccc3N3CCOCC3)CC2)cc1C | ? | 9.28µM* | · | ? | 9.8% | ·
Cc1ccc(C(=O)N2CCCC(CCC(=O)NCc3ccccc3F)C2)cn1 (centres undefined) | 22.0% | 3.1% | 27.2 | 22.3% | 12.9% | 20.7*
CCC(C)NC(=O)CC1Oc2ccc(Cl)cc2NC1=O (centres undefined) | · | 10.4µM* | -7.9 | 7.7% | 4.3% | -7.6
COC(=O)c1ccc2ncccc2c1 | 8.7% | -23.9% | 27.4 | 3.9% | -2.8% | 10.0
N/C(=N\OC(=O)c1cccc2ccccc12)c1cccnc1 | ? | -6.7% | 93.6* | 11.2µM* | 12.5% | 42.0*
CN(c1ccccc1C(=O)Nc1cccc(Br)c1)S(=O)(=O)c1ccccc1 | -6.0% | 207.8% | -1.1 | -10.5% | 9.5% | -2.2
SMILES | Pf growth 48h | Pf growth 96h | Shiga inhibitor | HCV inh | AMA1-RON2 inh | CHX counter
CCOC(=O)[C@]12CCC=C1N(Cc1cccc3ccccc13)C(=O)[C@H](CC(=O)NCC1CCCCC1)C2 | · | · | · | · | -2.7% | ·
COc1cc(C2OC(=O)C3C(c4ccc(OC(C)=O)c(OC)c4)OC(=O)C23)ccc1OC(C)=O (centres undefined) | · | · | · | -0.5% | -6.0% | ·
CC(OC(=O)c1ccc(Cl)c(S(=O)(=O)N2CCOCC2)c1)C(=O)Nc1ccc(S(N)(=O)=O)cc1 (centres undefined) | ? | -3.4% | · | 6.2% | 24.9% | ·
N#Cc1sc2nc3c(c(-c4ccco4)c2c1N)CCCC3 | 6.2% | -23.9% | 14.8 | 7.94µM* | 26.1% | -2.5
CC(C)(C)C(=O)Nc1ccc(C(=O)COC(=O)C2=COCCO2)cc1 | -15.9% | 23.1% | · | 1.1% | 2.3% | ·
Nc1[nH]c(C(=O)c2ccccc2)c(-c2ccncc2)c1C(=O)NC1CC1 | · | · | · | · | 1.1% | ·
O=C(NCc1cccnc1)c1cc(C2CCCCN2C(=O)CCCc2ccccc2)on1 (centres undefined) | · | · | · | · | 10.2% | ·
O=C(CCc1nnc(-c2ccsc2)o1)N1CCCCC1CCn1ccnc1 (centres undefined) | 32.5% | i | 20.8 | 2.3% | -2.6% | 5.9
Cc1cc(Br)ccc1SCC(=O)Nc1cccnc1 | ? | ? | -3.1 | 10.1% | 33.4% | -4.5
Cc1cccc(C(=O)N2CCCC(CCC(=O)N3CCN(c4ccccn4)CC3)C2)c1 (centres undefined) | -9.8% | -0.9% | -8.0 | -29.5% | -2.1% | -1.4
COCC(Cc1ccccc1)NC(=O)Cn1cc(C)c(=O)[nH]c1=O (centres undefined) | · | · | · | 7.3% | -3.9% | ·
COCCn1c(C)cc(C(=O)COC(=O)c2ccc(Br)o2)c1C | 252.6% | 31.4% | 55.5* | ? | -20.0% | 28.9*
N=C1N(/N=C/c2ccccc2)C(=Nc2ccccc2)C(=S)N1c1ccccc1 | ? | 84.4% | + | 8.6% | 17.4% | 41.9*
CC(C)(C)Nc1nc(SCC(=O)Nc2ccccc2)nc(N2CCOCC2)n1 | 9.28µM* | ? | 54.5 | ? | -21.6% | 6.6
COc1ccc(Br)cc1CNC(=O)C1CCN(S(=O)(=O)N2CCC(C)CC2)CC1 | ? | 11.7µM* | -0.8 | -8.4% | -2.9% | -4.6
CC(C)(C)Cc1c(-c2ccc(C#N)cc2)nc2c(Cl)cc(C(F)(F)F)cn12 | · | · | · | · | 5.0% | ·
O=C(Nc1ccccn1)c1ccc(S(=O)(=O)c2ccc(Cl)cc2)cc1 | ? | 35.9% | -4.6 | ? | -6.8% | -2.2
Cc1cc(NC(=O)CSCC(=O)N2CCN(c3ccccc3)CC2)no1 | · | · | · | 21.5% | -8.6% | ·
Cn1c(SCC(=O)c2ccccc2)ncc(C(=O)Nc2ccccc2)c1=O | 0.0% | 27.9% | · | -11.7% | 34.8% | ·
Cc1cccc(-n2ncc3c(NCCc4ccc(S(N)(=O)=O)cc4)ncnc32)c1 | · | 10.4µM* | -6.3 | -18.4% | 0.1% | 1.0
CCOC(=O)N1CCN(C(=O)Cn2nc(C)c3sc4ccccc4c3c2=O)CC1 | ? | 10.4µM* | -12.7 | 15.8% | 0.9% | 7.6
CCOC(=O)C1(CCCc2ccccc2)CCN(C(=O)Cn2nc(C)nc2C)CC1 | -7.5% | -9.7% | -6.3 | -2.7% | 7.5% | -1.2
COc1cc(/C=C/C(=O)Nc2ccncc2)cc(OC)c1OC | -9.6% | 42.9% | 12.5 | ? | -11.0% | -1.9
O=C1CCC(C(=O)OCc2nnc(-c3ccc(Cl)cc3)o2)=NN1 | 40.5% | 9.4% | · | 10.6% | 18.9% | ·

Source: PubChem
